According to PubChem BioAssay AID2284200 (EPA ToxCast):
Activity calls are given as the source filed them. How the source made its calls: active means hit-call score of the fitted dose curve at least 0.9, where 1 is the maximum; inactive means score below 0.9.

Assay: ERF_TW_NR_rI2: Eurofins (ERF) Radioligand Binding LeadHunter Assay for rat Imidazoline I2 Central Antagonism
Description: ERF_TW_NR_rI2 is a biochemical, single-readout assay that uses extracted gene-proteins in a cell-free assay. Measurements were taken 0.5 hour after chemical dosing in a 96-well plate. See Imidazoline I2, Central Rat Binding (Antagonist Radioligand) Assay, Panlabs.ERF_TW_NR_rI2 is an assay component calculated from the ERF_TW_NR_rI2 assay. It is designed to measure radioligand binding using a type of binding reporter as detected by scintillation counting with radiometry technology.Data from the assay component ERF_TW_NR_rI2 was analyzed at the assay endpoint, ERF_TW_NR_rI2, in the positive analysis fitting direction relative to DMSO as the negative control and baseline of activity. Using a type of binding reporter, loss-of-signal activity can be used to understand changes in radioligand binding as they relate to gene NISCH (homolog). To generalize the intended target to other relatable targets, this assay endpoint is annotated to the oxidoreductase intended target family, where the subfamily is imidazoline receptor.
Brains (except cerebella) of male Wistar derived rats weighing 175 +/- 25 g are used to prepare imidazoline I2 receptors in modified Tris-HCl buffer pH 7.4. A 15 mg aliquot is incubated with 2 nM [3H] Idazoxan for 30 minutes at 25C. […] Membranes are filtered and washed, the filters are then counted to determine [3H] […]

Compound	outcome
COc1cc(CCC(=O)CC(=O)CCc2ccc(O)c(OC)c2)ccc1O	inactive
